Bioassay records from PubChem BioAssay.
Sampled rows, rich in hits. Any-hit rate of the full collection: about 7.1%.
M1 agonist: activates the M1 muscarinic receptor; CHO-M1 cells, Fluo-4 calcium fluorescence, agonist mode; stronger effect = higher value; B-score at 10 µM; hit rate 3% among 64,000; AID 626;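 active means fluorescence rise, raw or as B-score row- and column-corrected plate score, outside the 99.7% band of its plate's samples, either direction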
PTK2B oligo ant: Pyk2 (human) oligomerization antagonism | AID 1347419 | Q293 cells, Pyk2 FERM NanoBiT luminescence; stronger effect = lower value | z-score (the deposit names both 25 µM and 10 µM) | hit rate 0.83% among 99,000;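 active means Z-score of -3 or lower, scaled per plate to the spread of control and sample wells; inactive means z-score above -3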;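 further: negative z-score means lost luminescence so less FERM oligomerization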
Cav3 T inh: inhibitors of human Cav3.2 T-type calcium channel; O95180; Cav3.2-expressing cells, Fluo-4 calcium fluorescence FDSS; stronger effect = lower value; B-score at 10 µM; hit rate 4% among 100,000;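 active means single-dose well whose peak fluorescence ratio is a statistical outlier from its plate by either plate-standardised score or position-corrected B-score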
M1 antagonist: antagonists of rat M1 muscarinic receptor; CHO-M1 cells, Fluo-4 calcium, ACh EC80 antagonist mode; stronger effect = lower value; B-score at 10 µM; hit rate 3.4% among 64,000; P08482;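 active means calcium fluorescence response, raw or row-and-column corrected B-score, differing from the plate sample mean either way at a set confidence level, mostly lower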
M1 antag confirm: confirmation of rat M1 muscarinic receptor antagonists | CHO-M1 cells, Fluo-4 calcium, ACh EC80 antagonism; stronger effect = lower value | calcium response (max-min fluorescence) at 10 µM | hit rate 43% among 1,700 | shares compounds with M1 antagonist | AID 677;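 active means calcium response below the same-plate mean of wells given acetylcholine alone at its 80%-effect dose, minus 3 SD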
mGluR4 antag: acts on human mGluR4 in M1 antagonist selectivity test. shares compounds with M1 antagonist. AID 678. hit rate 0.9% among 1,700. CHO-mGluR4 calcium flux, Fluo-4 fluorescence, glutamate EC80; stronger effect = lower value. fluorescence response (max-min) at 10 µM;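 active means fluorescence response below the plate's average for near-maximal glutamate wells, less 3 SD of those wells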;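 further: raw unnormalized fluorescence span taken in the window right after glutamate addition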
Each line names hits and unclear results; the compound was inactive in the other large screens (follow-up assays come after a bar, where shown).

COc1ccccc1NC(=O)Cn1c(=O)oc2ccccc21	none
CCn1cc(C(=O)NCc2ccco2)c(=O)c2cc(S(=O)(=O)N3CCCCCC3)ccc21	none
O=C(CSc1nc2cc(Cl)ccc2s1)NC(=O)NCc1ccco1	M1 antagonist -2.1 | M1 antag confirm inactive | mGluR4 antag inactive
COc1ccc(C(=O)Nn2c(SCC(=O)NCC3CCCO3)nc3ccccc3c2=O)cc1 (centres undefined)	M1 antagonist -6.9 | M1 antag confirm inactive | mGluR4 antag inactive
Cc1ccccc1CNc1ccc(C(CC(N)=O)NC(=O)c2ccccc2)cc1[N+](=O)[O-] (centres undefined)	none (no result: M1 agonist, PTK2B oligo ant, M1 antagonist)
CC(C)(C)c1cc(C(=O)N2CCc3ccccc32)ccn1	none
CSC1=NCCN1C(=O)c1c(F)cccc1F	M1 antagonist -3.1 | M1 antag confirm inactive | mGluR4 antag inactive
O=C(CSCc1ccccc1)N1CCN(Cc2ccc3c(c2)OCO3)CC1	none
O=C(Cc1ccc(-n2cccc2)cc1)NCc1cccs1	none
O=C(CN1C(=O)C2C3C=CC(C3)C2C1=O)Nc1nc2ccccc2[nH]1 (centres undefined)	none (no result: M1 agonist, M1 antagonist)
Cc1ccc(-n2nnc3c(SCC(=O)NCC4CCCO4)ncnc32)cc1 (centres undefined)	M1 antagonist -2.4 | M1 antag confirm inactive | mGluR4 antag inactive
Cc1ccc(CN2C3=NCCCN3c3ccccc32)cc1	M1 antagonist -2.8 | M1 antag confirm inactive | mGluR4 antag inactive
CCOC(=O)c1[nH]c2ccc(OCC)cc2c1NC(=O)CN1CCN(c2ccccn2)CC1	M1 antagonist -2.5 | M1 antag confirm inactive | mGluR4 antag inactive
CC(C)=CCc1c(O)c(CC=C(C)C)c2c(c1O)-c1cc(O)c(O)cc1CC2	none (no result: M1 agonist, PTK2B oligo ant, M1 antagonist)
O=C(Nc1ccccc1Cl)c1cc(S(=O)(=O)N2CCCC(C(=O)O)C2)ccc1F (centres undefined)	M1 antagonist -3.5 | M1 antag confirm 529 | mGluR4 antag inactive
CCN(CCCNC(=O)COc1cc(=O)n(C)c2ccccc12)c1cccc(C)c1	M1 antagonist -1.9 | M1 antag confirm inactive | mGluR4 antag inactive
CCn1c(SCC(=O)Nc2cc(OC)ccc2OC)nnc1C1CCCCC1	none
CN(C(=O)CSc1nc2ccccc2n1CCc1ccccc1)C1CCS(=O)(=O)C1 (centres undefined)	M1 antagonist -10 | M1 antag confirm inactive | mGluR4 antag inactive
Cc1ccc(C)c(Cn2nnc3c(=O)[nH]c(C(=O)NCc4ccco4)nc32)c1	M1 antagonist -2.4 | M1 antag confirm inactive | mGluR4 antag inactive
Cn1c(N)c(C(=O)COC(=O)C2(c3cccc(F)c3)CCCC2)c(=O)n(C)c1=O	M1 antagonist -2.8 | M1 antag confirm inactive | mGluR4 antag inactive
CC(C)OCCCNC(=O)c1cc2c(s1)CS(=O)(=O)C2	M1 antagonist -4.6 | M1 antag confirm inactive | mGluR4 antag inactive
CCCCN1C(=O)C2ON(c3ccccc3C)C(c3ccco3)C2C1=O (centres undefined)	M1 antagonist -0.94 | M1 antag confirm 532 | mGluR4 antag inactive
CCN1C(=O)N[C@@H](c2ccco2)C(C(C)=O)=C1C	none (no result: M1 agonist, PTK2B oligo ant, M1 antagonist)
CS(=O)(=O)N1CCN(C(=O)C2c3ccccc3Oc3ccccc32)CC1	M1 antagonist -2.2 | M1 antag confirm 365 | mGluR4 antag inactive
CCCN(CCC)CCCNC(=O)c1cc2c(=O)n(C)c3ccccc3c2n1C	M1 antagonist -4.4 (no result: PTK2B oligo ant) | M1 antag confirm 441 | mGluR4 antag inactive
CC(C)CC(=O)N1CCN(S(C)(=O)=O)CC1	M1 antagonist -3.6 | M1 antag confirm inactive | mGluR4 antag inactive
Cc1ccc(S(=O)(=O)C(C#N)c2nc3ccccc3nc2N2CCC(C)CC2)cc1 (centres undefined)	none
Brc1ccc(-c2cnc3n2CCCC3)cc1	M1 antagonist -3 (no result: Cav3 T inh) | M1 antag confirm 288 | mGluR4 antag inactive
Cc1csc(NC(=O)CCNC(=O)c2ccc([N+](=O)[O-])cc2)n1	none (no result: M1 agonist, Cav3 T inh, M1 antagonist)
CCOC(=O)c1nnn(-c2nonc2NC(C)=O)c1C	M1 antagonist -0.9 | M1 antag confirm 574 | mGluR4 antag inactive
Cc1ccc(C(C(=O)NC2CCCC2)N(C(=O)Cc2cccs2)c2ccc3c(c2)OCCO3)cc1 (centres undefined)	none (no result: M1 agonist, M1 antagonist)
COc1ccccc1-c1c(C)nn2c(NCCN3CCCC3)cc(C)nc12	M1 antagonist -1.9 (no result: PTK2B oligo ant) | M1 antag confirm inactive | mGluR4 antag inactive
O=c1c2c3c(sc2nc2n1CCCCC2)CCCCC3	M1 antagonist -3.1 | M1 antag confirm 273 | mGluR4 antag inactive
COCCn1c(C23CC4CC(CC(C4)C2)C3)n[nH]c1=S	M1 antagonist -2.8 | M1 antag confirm inactive | mGluR4 antag inactive
c1cc(-c2cc3cc(N4CCOCC4)ccc3o2)cs1	none (no result: M1 agonist, PTK2B oligo ant, M1 antagonist)
CCN(CC)CCOC(=O)C(c1ccccc1)c1ccccc1	M1 antagonist -13 (no result: PTK2B oligo ant) | M1 antag confirm 19 | mGluR4 antag inactive
COc1ccc(-c2[nH]c(-c3cccc(OC)c3)nc2SCC(=O)NCc2ccco2)cc1	M1 antagonist -3.1 (no result: PTK2B oligo ant) | M1 antag confirm inactive | mGluR4 antag inactive
CN(C)/C=C(/C(=O)c1ccc(Cl)cc1)S(=O)(=O)c1ccc(Cl)cc1	none (no result: M1 agonist, Cav3 T inh, M1 antagonist)
O=C(c1ccccc1)c1coc2ccc(O)c(Cl)c12	none
CCN(CC)Cc1c(O)ccc2c(=O)c(-c3ccc4c(c3)OCCO4)coc12	none (no result: M1 agonist, M1 antagonist)
Cn1cccc1C1Nc2ccccc2NC2=C1C(=O)CC(C)(C)C2 (centres undefined)	none (no result: M1 agonist, M1 antagonist)
O=C(/C=C1\NCC2c3ccccc3CCN2C1=O)c1ccccc1 (centres undefined)	none (no result: M1 agonist, M1 antagonist)
COCCNC(=O)C1CC(=O)N(CCc2ccccc2)C1 (centres undefined)	none
Cc1nnc(SCC(=O)N2CCN(S(=O)(=O)c3ccccc3)CC2)n1Cc1ccccc1	M1 antagonist -6.4 | M1 antag confirm 350 | mGluR4 antag inactive
Cc1ccc(-c2nc3cc(NC(=O)C(C)C)ccc3o2)cc1	none
CC(=O)NCC(=O)N(Cc1ccco1)C1(C(=O)NC2CCCCC2)CCCCC1	none
O=C1OCC2=C1C(c1ccc3c(c1)OCO3)Sc1ccccc1N2 (centres undefined)	none
CCC1(C)Cc2ccccc2-c2nc3n(c(=O)c21)CCCCC3 (centres undefined)	M1 antagonist -4 | M1 antag confirm 420 | mGluR4 antag inactive
CC(NC(=O)c1ccccc1NC(=O)CSc1nnnn1C)c1ccccc1 (centres undefined)	none (no result: M1 agonist, M1 antagonist)
Cn1cc(Cl)nc1C(O)c1ccccc1 (centres undefined)	none (no result: PTK2B oligo ant, Cav3 T inh)
C=C(C)C(C)(C#CCN1CCCC1)OC(C)=O (centres undefined)	M1 antagonist -1.5 | M1 antag confirm 526 | mGluR4 antag inactive
Cc1ccc2cc(C#N)c(N3CCCC3)nc2c1C	none (no result: Cav3 T inh)
COC(=O)/C=c1/sc2nc3ccccc3n2c1=O	M1 antagonist -2.5 | M1 antag confirm inactive | mGluR4 antag inactive
